In PubChem BioAssay (NCI):
This is part of a sample that, as a whole, favours compounds with a hit. Of some 83,000 tested, about 20% had one in any assay.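 Cell lines were cultured in 96-well plates, exposed to a single compound concentration, and assessed for percent growth 48 hours later.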 A number with no mark means an inactive call. Active and inactive are the calls of the source.

The compounds below were run on SNB-19 CNS (assay: NCI-60 one-dose screen, 48 h (100 = growth as untreated, 0 = no growth, -100 = all killed)). Conditions: 10 µM unless noted.
Method: Growth inhibition of the SNB-19 human tumor cell line is measured as a screen for anti-cancer activity. Cells are grown in 96 well plates and exposed to the test compound for 48 hours. Compounds are tested at a single concentration, which is 10^-5 M for most compounds. The reported endpoint is percent growth (GI% or GIPRCNT), where numbers from 0 - 100% represent growth inhibition, and numbers from -100% - 0 represent cell death. For example, a value of 40 represents 60% growth inhibition. A value of 0 means no net growth occurred over the course of the experiment. A value of -40 indicates 40% of cells at the beginning of the experiment died by the end of the experiment. A value of -100 means all cells are dead at the end of the experiment.
NCI-60 Human Tumor Cell Lines Screen was performed using the standard one-dose NCI protocol, which is described in more detail at https://dtp.cancer.gov/discovery_development/nci-60/default.htm.
Compounds with GIPRCNT values below 10 were considered active. Activity score was based on GIPRCNT using the following formula: […]
Score is 0 for GIPRCNT values of 100 or above, 50 for GIPRCNT values of 0, and 100 for GIPRCNT values of -100.

SMILES | growth
COC(=O)c1ccc(NC(N)=NCCC(C)(C)c2ccc(C(F)(F)F)cc2)nc1 | 59.9%
CN(C)c1ccc(C(c2ccccc2)c2ccc(N(C)C)cc2)cc1 | 96.9%
Fc1cnccc1-c1nc2ccc3[nH]ncc3c2c2c1CCCC2 | 44.2%
COc1ccc(C2C3=C(COC3=O)N(CCO)c3cc(OC)c(OC)cc32)cc1 (stereo not given) | 109%
C=C(C)C1CCC2(C(=O)O)CCC3(C)C(CCC4C5(C)CCC(O)C(C)(C)C5CCC43C)C12 (stereo not given) | 9.23% (active)
COc1cccc2nc(Nc3cccc(NC(=O)c4cc(N5CCOCC5)cc(C(F)(F)F)c4)c3)ccc12 | 74.6%
CC(OC(=O)Nc1cccc(Cl)c1)C(=O)O (stereo not given) | 96.6%
COC1=CC(c2ccc[nH]2)=N/C1=C\c1[nH]c(C)c(C(=O)CCCCCCCCC(=O)O[C@H]2CC[C@H]3C4CCc5cc(O)ccc5C4CC[C@]23C)c1C (stereo not given in full) | 56.2%
Oc1ccc(CCCCCCc2ccc(O)cc2)cc1 | 112%
CC1=C(C(=O)Nc2ccc(F)cc2)C(c2ccc(C)cc2)C2=C(CC(C)(C)CC2=O)N1 (stereo not given) | 92.5%
COc1ccc(/C=c2\c(=O)n(-c3ccccc3)c3nn4c(n23)=NNC42CCCCC2)cc1 | 93.9%
COC(=O)C(C)NC1=C(Cl)C(=O)C(NC(C)C(=O)OC)=C(Cl)C1=O (stereo not given) | 94%
CC(=O)OC1Oc2cc(C)c(C)cc2-c2oc(=O)c(-c3ccc(F)cc3)cc21 (stereo not given) | 90.5%
O=C(C(=O)c1cccnc1)c1cccnc1 | 110%
Fc1ccc2nc(-c3ccc(-c4noc(-c5ccc(Cl)cc5)n4)cc3)[nH]c2c1 | 110%
NC(=S)N/N=C(/c1cccs1)C1CC1 | 100%
[O-]/[N+](=C\c1ccccc1)CC1(O)CCCCC1 | 99.4%
CN1CCN(Cc2ccc(NC(=O)c3cncc(C#Cc4ncc5ccccn45)c3)cc2C(F)(F)F)CC1 | 39%
O=Cc1ccc2nc(C(Cl)(Cl)Cl)ccc2c1 | 102%
CCCc1n(Cc2ccc3ccccc3c2)c2ccccc2[n+]1Cc1ccc2ccccc2c1 | -76% (active)

SMILES | growth
COc1ccc(/C=C(/C(=O)N2CCN(c3ccccc3)CC2)c2cc(OC)c(OC)c(OC)c2)cc1O | 27.1%
O=C(Nc1ccc(Br)cc1)Nc1ccccc1Cl | 117%
O=C(Nc1ccccc1Cl)Oc1ccc2ccccc2c1 | 98.3%
Oc1[nH]c2ccc(Cl)cc2c1/C=c1/ccc2c(c1)N=C(c1ccc(F)cc1)N=2 | 69%
Cc1c(O)c(=O)n(-c2ccccc2)n1C | 106%
O=c1cc(-c2ccc3c(c2)OCCO3)oc2cc(Cl)ccc12 | 30.3%
CCN1CCN(Cc2ccc(NC(=O)c3nc4ccc5[nH]ncc5c4c4c3CCCC4)cc2C(F)(F)F)CC1 | 13.9%
Cc1ccc2oc(=O)cc(-c3nc4ccc([N+](=O)[O-])cc4[nH]3)c2c1 | 61.4%
C/C(=N\NC(=S)N1CCCCC1)c1ccccn1 | 22.9%
Cc1ccccc1CNc1ncnc2[nH]ncc12 | 95.5%
COc1ccc(/C=C/C(=O)c2ccc(NC(=O)CSc3nnc(-c4ccc(Cl)cc4)n3-c3ccccc3)cc2)cc1 | 96.2%
[Ag].[Ag].[NH-]S(=O)(=O)c1ccc(N=Nc2cc(N=Nc3ccc(S([NH-])(=O)=O)cc3)c3c(NC(=O)C(Cl)Cl)cccc3c2OC(=O)C(Cl)Cl)cc1.[c-]1nccs1.[c-]1nccs1 | 80.7%
CC(C)c1ccc(Cn2ccc3c4c(N)nc(NC5CC5)nc4ccc32)cc1 | -85.1% (active)
CO[C@@]12[C@@H]3NC3CN1C1=C(C(=O)C(N)=C(C)C1=O)[C@@H]2COC(N)=O (stereo not given in full) | 18.3%
Nc1c(C(=O)Nc2cccc(Cl)c2)sc2ncc(Br)cc12 | 107%
C#CC[C@@H]1C[C@]2(C)[C@H]3CC=C4[C@H]5[C@@H](C)[C@H](C)CC[C@]5(C(=O)NCCCCN)CC[C@@]4(C)[C@]3(C)CC[C@H]2C(C)(C)[C@H]1OC(C)=O | 73.9%
CN1CCN(Cc2ccc(NC(=O)c3cccc(C#Cc4cnc(N)c5ncccc45)c3F)cc2C(F)(F)F)CC1 | 96.4%
CN1CCN(c2ccc(N3Cc4ccccc4OC4=C3C(=O)c3c(O)ccc(O)c3C4=O)cn2)CC1 | 11%
OC(c1cc2cc(Cl)ccc2c2cc(C(F)(F)F)ccc12)C1CCCCN1 (stereo not given) | -68.6% (active)
CCOCC(O)(c1ccc(Cl)cc1)c1ccc(Cl)cc1 | 106%
